# Laboratory results: publication PMC11006913
# Positions count from the first letter of the chain named.
# How the values were obtained:
# Experiment in all cases: PBM; 200 nM protein, PBS
# Conditions in all cases: dsDNA, one strand shown
# NKX2-5 [1] = molecular target: NKX2-5 (Homo sapiens, UniProt P52952 125-210, R139K)
# NKX2-4 = molecular target: T1, NKX2-4 (Homo sapiens, UniProt Q9H2Z4 175-261, T231S)
# T1 sequence: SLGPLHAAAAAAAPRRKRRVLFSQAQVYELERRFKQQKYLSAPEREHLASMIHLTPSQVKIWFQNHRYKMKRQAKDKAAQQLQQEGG
# NKX2-6 [2] = molecular target: T2, NKX2-6 (Homo sapiens, UniProt A6NCS4 118-204, R150C)
# T2 sequence: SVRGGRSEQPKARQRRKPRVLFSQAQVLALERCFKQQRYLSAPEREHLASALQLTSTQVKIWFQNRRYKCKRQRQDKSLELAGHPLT
# NKX2-6 [3] = molecular target: T3, NKX2-6 (Homo sapiens, UniProt A6NCS4 118-204)
# T3 sequence: T2 sequence with C33R
# NKX2-6 [4] = molecular target: T4, NKX2-6 (Homo sapiens, UniProt A6NCS4 118-204, F151L)
# T4 sequence: T2 sequence with C33R, F34L
# NKX3-2 [5] = molecular target: NKX3-2 (Homo sapiens, UniProt P78367 192-278, P234S)
# Sequence of NKX3-2 (Homo sapiens, UniProt P78367 192-278, P234S) (P78367 192-278 P234S): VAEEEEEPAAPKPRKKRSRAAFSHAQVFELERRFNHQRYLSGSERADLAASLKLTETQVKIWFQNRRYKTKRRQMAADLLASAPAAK
# NKX2-5 [6] = molecular target: NKX2-5 (Homo sapiens, UniProt P52952 125-210)
# Sequence of NKX2-5 (Homo sapiens, UniProt P52952 125-210) (P52952 125-210): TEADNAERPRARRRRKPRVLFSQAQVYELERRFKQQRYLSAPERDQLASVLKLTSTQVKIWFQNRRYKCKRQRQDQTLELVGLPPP
# NKX3-2 [7] = molecular target: NKX3-2 (Homo sapiens, UniProt P78367 192-278)
# Sequence of NKX3-2 (Homo sapiens, UniProt P78367 192-278) (P78367 192-278): as the sequence (P78367 192-278 P234S) above, with S43P counted along it
# SIX6 [8] = molecular target: T5, SIX6 (Homo sapiens, UniProt O95475 114-200, L167I)
# T5 sequence: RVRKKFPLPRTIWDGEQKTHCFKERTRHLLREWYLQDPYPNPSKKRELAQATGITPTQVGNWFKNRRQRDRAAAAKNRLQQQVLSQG
# SIX6 [9] = molecular target: T6, SIX6 (Homo sapiens, UniProt O95475 114-200, L143V)
# T6 sequence: T5 sequence with L30V, I54L
# SIX6 [10] = molecular target: T7, SIX6 (Homo sapiens, UniProt O95475 114-200, H141N)
# T7 sequence: T5 sequence with H28N, I54L
# SIX6 [11] = molecular target: T8, SIX6 (Homo sapiens, UniProt O95475 114-200, T165P)
# T8 sequence: T5 sequence with T52P, I54L
# SIX6 [12] = molecular target: T9, SIX6 (Homo sapiens, UniProt O95475 114-200, L167M)
# T9 sequence: T5 sequence with I54M
# SIX6 [13] = molecular target: T10, SIX6 (Homo sapiens, UniProt O95475 114-200, L143M)
# T10 sequence: T5 sequence with L30M, I54L
# SIX6 [14] = molecular target: T11, SIX6 (Homo sapiens, UniProt O95475 114-200, L143I)
# T11 sequence: T5 sequence with L30I, I54L
# SIX6 [15] = molecular target: T12, SIX6 (Homo sapiens, UniProt O95475 114-200, T165G)
# T12 sequence: T5 sequence with T52G, I54L
# HOXA2 [16] = molecular target: HOXA2 (Homo sapiens, UniProt O43364 129-215, R185T)
# Sequence of HOXA2 (Homo sapiens, UniProt O43364 129-215, R185T) (O43364 129-215 R185T): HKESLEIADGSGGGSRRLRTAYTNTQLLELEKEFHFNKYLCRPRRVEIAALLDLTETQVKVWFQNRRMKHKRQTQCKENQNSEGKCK
# SIX6 [17] = molecular target: T13, SIX6 (Homo sapiens, UniProt O95475 114-200, T139Q)
# T13 sequence: T5 sequence with T26Q, I54L
# ALX3 [18] = molecular target: ALX3 (Homo sapiens, UniProt O95076 139-225, N203Q)
# Sequence of ALX3 (Homo sapiens, UniProt O95076 139-225, N203Q) (O95076 139-225 N203Q): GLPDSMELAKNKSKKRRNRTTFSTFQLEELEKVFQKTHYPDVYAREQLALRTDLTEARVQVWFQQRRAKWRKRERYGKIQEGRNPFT
# SIX6 [19] = molecular target: T14, SIX6 (Homo sapiens, UniProt O95475 114-200, T165A)
# T14 sequence: T5 sequence with T52A, I54L
# HOXA2 [20] = molecular target: HOXA2 (Homo sapiens, UniProt O43364 129-215, R185K)
# Sequence of HOXA2 (Homo sapiens, UniProt O43364 129-215, R185K) (O43364 129-215 R185K): as the sequence (O43364 129-215 R185T) above, with T57K counted along it
# SIX6 [21] = molecular target: T15, SIX6 (Homo sapiens, UniProt O95475 114-200, L167V)
# T15 sequence: T5 sequence with I54V
# ALX3 [22] = molecular target: ALX3 (Homo sapiens, UniProt O95076 139-225)
# Sequence of ALX3 (Homo sapiens, UniProt O95076 139-225) (O95076 139-225): as the sequence (O95076 139-225 N203Q) above, with Q65N counted along it
# SIX6 [23] = molecular target: T16, SIX6 (Homo sapiens, UniProt O95475 114-200)
# T16 sequence: T5 sequence with I54L
# ALX3 [24] = molecular target: ALX3 (Homo sapiens, UniProt O95076 139-225, L168Q)
# Sequence of ALX3 (Homo sapiens, UniProt O95076 139-225, L168Q) (O95076 139-225 L168Q): as the sequence (O95076 139-225 N203Q) above, with L30Q, Q65N counted along it
# SIX6 [25] = molecular target: T17, SIX6 (Homo sapiens, UniProt O95475 114-200, T165I)
# T17 sequence: T5 sequence with T52I, I54L
# ALX3 [26] = molecular target: ALX3 (Homo sapiens, UniProt O95076 139-225, L168V)
# Sequence of ALX3 (Homo sapiens, UniProt O95076 139-225, L168V) (O95076 139-225 L168V): as the sequence (O95076 139-225 N203Q) above, with L30V, Q65N counted along it
# HOXA2 [27] = molecular target: HOXA2 (Homo sapiens, UniProt O43364 129-215, Y150S)
# Sequence of HOXA2 (Homo sapiens, UniProt O43364 129-215, Y150S) (O43364 129-215 Y150S): as the sequence (O43364 129-215 R185T) above, with Y22S, T57R counted along it
# ALX3 [28] = molecular target: ALX3 (Homo sapiens, UniProt O95076 139-225, N203S)
# Sequence of ALX3 (Homo sapiens, UniProt O95076 139-225, N203S) (O95076 139-225 N203S): as the sequence (O95076 139-225 N203Q) above, with Q65S counted along it
# HOXA2 [29] = molecular target: HOXA2 (Homo sapiens, UniProt O43364 129-215)
# Sequence of HOXA2 (Homo sapiens, UniProt O43364 129-215) (O43364 129-215): as the sequence (O43364 129-215 R185T) above, with T57R counted along it
# HOXA4 [30] = molecular target: HOXA4 (Homo sapiens, UniProt Q00056 201-287, W262R)
# Sequence of HOXA4 (Homo sapiens, UniProt Q00056 201-287, W262R) (Q00056 201-287 W262R): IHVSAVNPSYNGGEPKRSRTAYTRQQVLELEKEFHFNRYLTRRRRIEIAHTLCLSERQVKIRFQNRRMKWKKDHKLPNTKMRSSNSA
# PRRX1 [31] = molecular target: PRRX1 (Homo sapiens, UniProt P54821 80-166, F113S)
# Sequence of PRRX1 (Homo sapiens, UniProt P54821 80-166, F113S) (P54821 80-166 F113S): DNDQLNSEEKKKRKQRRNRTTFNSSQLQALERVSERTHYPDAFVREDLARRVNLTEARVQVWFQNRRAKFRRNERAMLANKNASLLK
# HOXA4 [32] = molecular target: HOXA4 (Homo sapiens, UniProt Q00056 201-287, R217L)
# Sequence of HOXA4 (Homo sapiens, UniProt Q00056 201-287, R217L) (Q00056 201-287 R217L): as the sequence (Q00056 201-287 W262R) above, with R17L, R62W counted along it
# HOXA4 [33] = molecular target: HOXA4 (Homo sapiens, UniProt Q00056 201-287)
# Sequence of HOXA4 (Homo sapiens, UniProt Q00056 201-287) (Q00056 201-287): as the sequence (Q00056 201-287 W262R) above, with R62W counted along it
# HOXA4 [34] = molecular target: HOXA4 (Homo sapiens, UniProt Q00056 201-287, W262F)
# Sequence of HOXA4 (Homo sapiens, UniProt Q00056 201-287, W262F) (Q00056 201-287 W262F): as the sequence (Q00056 201-287 W262R) above, with R62F counted along it
# PRRX1 [35] = molecular target: PRRX1 (Homo sapiens, UniProt P54821 80-166)
# Sequence of PRRX1 (Homo sapiens, UniProt P54821 80-166) (P54821 80-166): as the sequence (P54821 80-166 F113S) above, with S34F counted along it
# Sequence of NKX2-5 (Homo sapiens, UniProt P52952 125-210, R139K) (P52952 125-210 R139K): as the sequence (P52952 125-210) above, with R15K counted along it
sequence,measurement,setting,value
TAAGTACA,binding signal,NKX2-5 [1],"12.4 upbm affinity estimate (log intensity, higher = more binding, comparable within an allelic series)"
same,binding signal,NKX2-4,"12.8 upbm affinity estimate (log intensity, higher = more binding, comparable within an allelic series)"
same,binding signal,NKX2-6 [2],"11.9 upbm affinity estimate (log intensity, higher = more binding, comparable within an allelic series)"
same,binding signal,NKX2-6 [3],"13.3 upbm affinity estimate (log intensity, higher = more binding, comparable within an allelic series)"
same,binding signal,NKX2-6 [4],"10.5 upbm affinity estimate (log intensity, higher = more binding, comparable within an allelic series)"
same,binding signal,NKX3-2 [5],"12.6 upbm affinity estimate (log intensity, higher = more binding, comparable within an allelic series)"
same,binding signal,NKX2-5 [6],"12.4 upbm affinity estimate (log intensity, higher = more binding, comparable within an allelic series)"
same,binding signal,NKX3-2 [7],"12.6 upbm affinity estimate (log intensity, higher = more binding, comparable within an allelic series)"
CAGCGGCC,binding signal,NKX2-5 [1],"8.81 upbm affinity estimate (log intensity, higher = more binding, comparable within an allelic series)"
same,binding signal,SIX6 [8],"8.85 upbm affinity estimate (log intensity, higher = more binding, comparable within an allelic series)"
same,binding signal,SIX6 [9],"8.77 upbm affinity estimate (log intensity, higher = more binding, comparable within an allelic series)"
same,binding signal,SIX6 [10],"8.79 upbm affinity estimate (log intensity, higher = more binding, comparable within an allelic series)"
same,binding signal,SIX6 [11],"8.97 upbm affinity estimate (log intensity, higher = more binding, comparable within an allelic series)"
same,binding signal,SIX6 [12],"8.8 upbm affinity estimate (log intensity, higher = more binding, comparable within an allelic series)"
same,binding signal,SIX6 [13],"8.83 upbm affinity estimate (log intensity, higher = more binding, comparable within an allelic series)"
same,binding signal,SIX6 [14],"8.89 upbm affinity estimate (log intensity, higher = more binding, comparable within an allelic series)"
same,binding signal,SIX6 [15],"8.88 upbm affinity estimate (log intensity, higher = more binding, comparable within an allelic series)"
same,binding signal,HOXA2 [16],"7.12 upbm affinity estimate (log intensity, higher = more binding, comparable within an allelic series)"
same,binding signal,SIX6 [17],"8.81 upbm affinity estimate (log intensity, higher = more binding, comparable within an allelic series)"
same,binding signal,ALX3 [18],"7.77 upbm affinity estimate (log intensity, higher = more binding, comparable within an allelic series)"
same,binding signal,SIX6 [19],"8.75 upbm affinity estimate (log intensity, higher = more binding, comparable within an allelic series)"
same,binding signal,HOXA2 [20],"10.2 upbm affinity estimate (log intensity, higher = more binding, comparable within an allelic series)"
same,binding signal,SIX6 [21],"8.83 upbm affinity estimate (log intensity, higher = more binding, comparable within an allelic series)"
same,binding signal,ALX3 [22],"7.75 upbm affinity estimate (log intensity, higher = more binding, comparable within an allelic series)"
same,binding signal,SIX6 [23],"8.8 upbm affinity estimate (log intensity, higher = more binding, comparable within an allelic series)"
same,binding signal,ALX3 [24],"7.78 upbm affinity estimate (log intensity, higher = more binding, comparable within an allelic series)"
same,binding signal,SIX6 [25],"8.74 upbm affinity estimate (log intensity, higher = more binding, comparable within an allelic series)"
same,binding signal,ALX3 [26],"7.74 upbm affinity estimate (log intensity, higher = more binding, comparable within an allelic series)"
same,binding signal,HOXA2 [27],"10.4 upbm affinity estimate (log intensity, higher = more binding, comparable within an allelic series)"
same,binding signal,ALX3 [28],"7.77 upbm affinity estimate (log intensity, higher = more binding, comparable within an allelic series)"
same,binding signal,HOXA2 [29],"7.19 upbm affinity estimate (log intensity, higher = more binding, comparable within an allelic series)"
same,binding signal,NKX2-5 [6],"8.82 upbm affinity estimate (log intensity, higher = more binding, comparable within an allelic series)"
GTCTAGAC,binding signal,NKX2-5 [1],"9.21 upbm affinity estimate (log intensity, higher = more binding, comparable within an allelic series)"
same,binding signal,HOXA4 [30],"9.98 upbm affinity estimate (log intensity, higher = more binding, comparable within an allelic series)"
same,binding signal,PRRX1 [31],"9.59 upbm affinity estimate (log intensity, higher = more binding, comparable within an allelic series)"
same,binding signal,HOXA4 [32],"10.1 upbm affinity estimate (log intensity, higher = more binding, comparable within an allelic series)"
same,binding signal,NKX2-6 [3],"10.1 upbm affinity estimate (log intensity, higher = more binding, comparable within an allelic series)"
same,binding signal,HOXA4 [33],"9.99 upbm affinity estimate (log intensity, higher = more binding, comparable within an allelic series)"
same,binding signal,NKX2-6 [4],"9.52 upbm affinity estimate (log intensity, higher = more binding, comparable within an allelic series)"
same,binding signal,HOXA4 [34],"10 upbm affinity estimate (log intensity, higher = more binding, comparable within an allelic series)"
same,binding signal,PRRX1 [35],"9.88 upbm affinity estimate (log intensity, higher = more binding, comparable within an allelic series)"
same,binding signal,NKX2-5 [6],"9.52 upbm affinity estimate (log intensity, higher = more binding, comparable within an allelic series)"
